Assay outcomes from PubChem BioAssay.
The full list was thinned out, with hits kept by preference.
HT1080-NT tox: qHTS for induction of synthetic lethality in tumor cells producing 2HG: qHTS for the HT-1080-NT fibrosarcoma cell line; HT-1080-NT fibrosarcoma viability, CellTiter-Glo ATP luminescence, 48 h; Potency, µM (titrated, usually from 46.1 µM), for the others: top-dose activity, negative = less viability, hits mostly cytotoxic; 360,000 compounds, 1.6% hits; AID 686970, 2013;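 also: NT is the 2HG producing partner of a matched IDH1 knockdown line; potency is read from the fitted curve at half-maximal effect; 0% = DMSO-treated cells and -100% = media-only wells without cells; nearly all actives have a fitted effect of over 55% in size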
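Luminescent CellTiter-Glo readout after 48 hours of compound exposure at 37 degrees C defined viability of HT-1080-NT cells. Activity was normalized to DMSO wells and cell-free media wells; concentration-response curves were fitted and assigned curve classes.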
HT1080 IDH1KD tx: qHTS for induction of synthetic lethality in tumor cells producing 2HG: qHTS for the HT-1080-IDH1KD cell line | HT-1080 IDH1 knockdown viability, ATP luminescence, 48 h | Potency, µM (highest dose often 46.1 µM), for the others: at the highest dose activity, negative = toxicity, hits mostly cytotoxic | 360,000 compounds, 2% hits | AID 686971, 2013;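 also: potency is read from the fitted curve at half-maximal effect; 0% = DMSO wells and -100% = cell-free medium wells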
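HT-1080-IDH1KD cells (IDH1 knocked down), 750/well in RPMI with 5% FBS, treated with compound 48 h at 37 degrees C. Viability by CellTiter-Glo luminescence, normalised to DMSO and no-cell wells; concentration-response curves classed.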
TDP1 cell CPT: qHTS for Inhibitors of human tyrosyl-DNA phosphodiesterase 1 (TDP1): qHTS in cells in presence of CPT; chicken DT40 Tdp1-/-;hTDP1 cells + 20 nM CPT, ATP luminescence, 48 h; Potency, µM (doses to about 46.2 µM), for inactives: at the top dose activity change, negative = growth inhibition, hits mostly inhibitors; 420,000 compounds, 12% hits; AID 686979, 2013; also: potency is read from the fitted curve at half-maximal effect; nearly all actives have a fitted effect of over 55% in size
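Chicken DT40 Tdp1-/- cells stably complemented with human TDP1 were seeded at 400 cells/well in medium containing 20 nM camptothecin, exposed to pin-transferred compounds, and grown at 37 °C for at least 48 hr. Viability was read as ATP luminescence.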
ALOX12 inh: Primary qHTS assay for inhibitors of human arachidonate 12S-lipoxygenase (ALOX12): Round 2 | Polyunsaturated fatty acid lipoxygenase ALOX12 (Homo sapiens), P18054 | purified 12hLO, xylenol orange hydroperoxide absorbance | Potency, µM (doses to about 108 µM), inactives show at the top dose activity change, negative = inhibition, actives largely listed as inhibitors | 580,000 compounds, 1.1% hits | AID 1671190, 2021; also: potency is read from the fitted curve at half-maximal effect
Target sequence (P18054 whole entry, looked up): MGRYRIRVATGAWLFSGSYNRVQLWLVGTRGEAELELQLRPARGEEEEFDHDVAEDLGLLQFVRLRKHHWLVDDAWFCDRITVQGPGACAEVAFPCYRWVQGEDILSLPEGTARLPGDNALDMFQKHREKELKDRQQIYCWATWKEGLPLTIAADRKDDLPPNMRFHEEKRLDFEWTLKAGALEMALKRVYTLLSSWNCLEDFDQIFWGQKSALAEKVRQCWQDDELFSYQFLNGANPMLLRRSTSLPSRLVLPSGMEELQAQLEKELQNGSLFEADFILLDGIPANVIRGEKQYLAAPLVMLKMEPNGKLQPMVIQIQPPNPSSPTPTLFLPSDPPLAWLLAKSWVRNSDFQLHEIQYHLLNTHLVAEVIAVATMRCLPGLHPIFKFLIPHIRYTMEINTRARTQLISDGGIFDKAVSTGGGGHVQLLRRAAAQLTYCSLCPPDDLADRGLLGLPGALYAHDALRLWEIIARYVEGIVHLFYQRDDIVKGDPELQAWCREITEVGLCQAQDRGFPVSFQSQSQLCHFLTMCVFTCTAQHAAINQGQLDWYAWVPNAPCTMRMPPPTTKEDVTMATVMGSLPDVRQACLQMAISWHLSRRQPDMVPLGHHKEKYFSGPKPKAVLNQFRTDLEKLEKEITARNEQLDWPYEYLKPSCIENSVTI
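Purified human 12hLO at 150 nM in 25 mM Hepes, 0.01% Triton X-100, pH 7.0, preincubated 15 min at room temperature with compound. Reaction started with 40 uM arachidonic acid, 30 min at room temperature. Hydroperoxide measured by Fe-xylenol orange, 573/405 nm absorbance ratio.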
IL1B secr inh: qHTS for Inhibitors of Inflammasome Signaling: IL-1-beta AlphaLISA Primary Screen; THP-1 LPS/ATP IL-1B secretion, AlphaLISA, 16 h; stronger effect = lower value; activity change, % at 57.5 µM; 360,000 compounds, 4.7% hits; in the data active = activity change below about -50%; inconclusive = mostly about -30% to -49%
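THP-1 cells pretreated 1 hr with compounds (up to 57.5 uM final), then stimulated with LPS (250 ng/mL final) plus ATP (1.25 mM final); secreted IL-1B measured by AlphaLISA after 16 hr, decreased signal indicating inhibition.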
TDP1 cell noCPT: qHTS for Inhibitors of human tyrosyl-DNA phosphodiesterase 1 (TDP1): qHTS in cells in absence of CPT. DT40 Tdp1-/- hTDP1 cells, no CPT, ATP luminescence, 48 h. Potency, µM (doses to about 46.2 µM), without a hit: at the highest dose activity change, negative = growth inhibition, actives largely listed as inhibitors. 420,000 compounds, 15% hits; also: potency is read from the fitted curve at half-maximal effect; nearly all actives have a fitted effect of over 55% in size
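Camptothecin absent (DMSO only). Human TDP1-complemented DT40 knockout cells, 400 cells/well, 37 °C for minimum 48 hr; ATP measured via CellTiter-Glo, 30 min dark incubation, luminescence.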
Starred values were filed as active, the others as inactive; i = inactive; ? = inconclusive; . = no result given; [ ] = another dose, or the depositor's remark. Unless noted, calls follow the shape of the dose curve; as a rule, active = well fitted curve in the direction sought with a large enough effect; inconclusive = small, poorly fitted or top-dose-only effect, or another doubt; inactive = no such curve, though single readings can be large; an effect the other way counts as inactive or inconclusive. Unless noted, % is scaled to controls: 0 for no effect and ±100 for the full control effect.

SMILES	HT1080-NT tox	HT1080 IDH1KD tx	TDP1 cell CPT	ALOX12 inh	IL1B secr inh	TDP1 cell noCPT
COc1cc(N(C)C)ccc1/C=C/c1ccnc2ccccc12	.	.	10µM*	.	.	25µM*
COc1ccc2c(c1)[nH]c1c(=O)n(/N=C/C3C(C)C=C(C)CC3C)c(=O)[nH]c12 (stereo not given)	-22%	0%	?	?	6	?
COc1ccc(N(C(=O)c2ccco2)C(C(=O)NC2CCCC2)c2ccccc2)cc1 (stereo not given)	-1%	0%	?	?	-8	?
Cc1nccnc1N1CCC(N2CCCC(C(=O)NCCc3ccccc3)C2)CC1 (stereo not given)	.	.	.	28%	.	.
COc1ccc(C2=NOC(Cn3nc(C(=O)NCc4ccco4)cc3-c3ccccc3)C2)cc1 (stereo not given)	-3%	-2%	?	?	-27	16µM*
CCOc1cccc(C(=O)Nc2cccc(-c3nc4ncccc4o3)c2C)c1	-9%	-5%	-8%	47%	-63*	?
CCc1c(C)sc(NC(=S)N2CC(C)OC(C)C2)c1C(=O)OC (stereo not given)	21%	11%	1%	9%	2	?
COc1ccc(-c2cc(=O)c3ccc(O)cc3o2)cc1OC	.	.	.	30%	.	.
O/N=C(/c1ccc(F)cc1)c1ccc(O)cc1O	.	.	.	-15%	.	.
COc1cc(OC)c2c(-c3cccc(-c4ccc(F)c(Cl)c4)c3)cc(=O)oc2c1	?	16µM*	?	-2%	67	23µM*
CN(CCc1noc(C2CN(Cc3cc(Cl)ccc3F)C2)n1)S(C)(=O)=O	.	.	.	13%	.	.
COc1cc(-c2nc3cc(C)ccn3c2NC2CCCCC2)ccc1-c1ccc(C(C)=O)cc1	-20%	?	13µM*	-30%	?	7.3µM*
CCc1ccc(OCC(=O)NC(=S)Nc2ccc(S(=O)(=O)NC3CCCCC3)cc2)cc1	-1%	-1%	?	?	-12	?
C=CCN1CCN(c2ccc(C(F)(F)F)cn2)CC1	.	.	.	42%	.	.
O=C(CSc1ccc(Cl)cc1)N/N=C/c1ccc([N+](=O)[O-])o1	-25%	-30%	16µM*	40µM*	-29	?
COc1ccc2c(c1)C1OCCC1C(c1ccco1)N2 (stereo not given)	?	?	23µM*	.	?	?
CCOc1ccc(NC(=O)c2nc(S(=O)(=O)Cc3ccccc3F)ncc2Cl)cc1	.	.	0.37µM*	?	.	0.33µM*
Fc1ccc(N=C2NN=C(c3cc(F)ccc3F)CS2)cc1	?	?	?	?	-96*	15µM*
CCOc1ccc(NC(=O)c2ccncc2)cc1	13%	6%	-10%	0%	-8	-7%
O=C1CNC(=O)/C1=C/c1ccc(Br)cc1	16%	13%	1%	33%	-4	-26%
COC(=O)C1=CN(CC(=O)N(C)c2cccc(C)c2)S(=O)(=O)N=C1C	.	.	.	21%	.	.
COc1ccc(CN2CCc3ncc(C(=O)N4CCC(c5ccccc5)CC4)n3CC2)cn1	.	.	.	1%	.	.
COc1ccc2c(-c3ccccc3)cc(SCC(=O)NCC(C)C)nc2c1	.	.	.	-4%	.	.
O=C(N/N=C/C1CC2CCC1C2)C12CC3CC(CC(C3)C1)C2 (stereo not given)	.	.	.	-3%	.	.
CCC(=O)Nc1cccc(-c2cnc3ccccc3n2)c1	1%	1%	?	-21%	30	?
SMILES	HT1080-NT tox	HT1080 IDH1KD tx	TDP1 cell CPT	ALOX12 inh	IL1B secr inh	TDP1 cell noCPT
CCc1nc2c(c(-c3ccc(O)cc3)n1)CCN(Cc1cncs1)CC2	.	.	.	-7%	.	.
CCOC(=O)[C@]12CCCC=C1N(CCc1ccc(OC)c(OC)c1)C(=O)[C@H](CC(=O)NCc1ccccc1)C2	-7%	6%	16µM*	-16%	?	13µM*
COc1ccc(Nc2nc(NCc3ccco3)nc(N/N=C/c3ccccc3F)n2)cc1	-6%	-12%	18µM*	-11%	?	16µM*
COc1cc(OC)cc(-c2nc3nc(C)c(CCC(=O)Nc4cc(C)cc(C)c4)c(C)n3n2)c1	.	.	-1%	-4%	.	?
COc1ncnc2c1ncn2CCCNc1ccc(C)c(C)c1	0%	1%	?	0%	-10	13µM*
O=C(Nc1ccc(S(=O)(=O)N2CCOCC2)cc1)C1CC1	4%	1%	-29%	-4%	6	-1%
Cc1ccc(NC(=O)/C(C#N)=C/c2ccc(C)o2)cc1	.	.	-7%	8%	.	-17%
CCOc1ccc(N(C)S(=O)(=O)c2cc(-c3cc(C)no3)ccc2OC)cc1	-13%	-25%	23µM*	-3%	-10	15µM*
COc1cccc(-c2csc(N3CCN(C(=S)Nc4ccccc4)CC3)n2)c1	22µM*	0%[9.24 µM]	?	19%	-9	?
COc1cc(/C=C(\C#N)c2ccccn2)cc(OC)c1O	-8%	-18%	9.2µM*	?	21	?
CNC(=O)N1CCC(C2CCN(C(=O)c3ccncc3)CC2)C1 (stereo not given)	.	.	.	15%	.	.
COc1ccc(-c2nc3scc(CCNC(=O)c4cc(OC)cc(OC)c4)n3n2)cc1	.	.	?	-13%	.	21µM*
CSc1ccc(CN2CCC(n3nccc3NC(=O)CCCc3ccccc3)CC2)cc1	?	?	23µM*	3%	?	?
CCNC(=O)N1CCC(Cc2ccc(C(N)=O)cc2)CC1	.	.	.	21%	.	.
O=C(NCc1ccccc1)c1cccc(-c2cnc3ccccc3c2)c1	.	.	.	-4%	.	.
COC(=O)/C=C1\SC(=NC(=O)c2cccc(Cl)c2)NC1=O	26%	20%	21µM*	?	-10	?
CC(C)n1cc2cc(C(=O)NCc3ccccc3F)sc2c1	.	.	.	22%	.	.
